Measurements as given in PubChem BioAssay AID686978 (National Center for Advancing Translational Sciences (NCATS), 2013).
In all, about 420,000 compounds went through this assay and about 64,000 (15%) were called active. Not shown: some 27% with an inconclusive outcome. Not all results are given here. A number with no mark means an inactive call. The call rests on the fitted dose curve; in most records, active means well fitted inhibition curve with a large enough effect; inconclusive means small, poorly fitted or top-dose-only effect; inactive means flat fitted curve, though single readings scatter.
On the % scale 0 is the no-effect control and ±100 the full control effect; potency means the concentration at half of the fitted maximal effect.

Experiment: qHTS for Inhibitors of human tyrosyl-DNA phosphodiesterase 1 (TDP1): qHTS in cells in absence of CPT; further: nearly all actives have a fitted effect of over 55% in size
Conditions: DT40 Tdp1-/- hTDP1 cells, no CPT, ATP luminescence, 48 h; activity change, negative = growth inhibition: at 46.2 µM (top of the series)
Excerpt: Human tyrosyl-DNA phosphodiesterase 1 (TDP1) is a novel repair gene, and we propose to use it as a new target for anticancer drug development. TDP1 is not an essential protein, but under treatment with topoisomerase I poison (camptothecin: CPT), TDP1 works as a critical factor for cell survival. To directly identify novel TDP1 inhibitors active in a cellular environment, we have knocked-out the Tdp1 gene in chicken DT40 cells (Tdp1-/-) and generated a complemented counterpart cells that contains a stable transfection of the human TDP1 gene (Tdp1-/-;hTDP1 cells). For the primary screen, Tdp1-/-;hTDP1 cells will be exposed to small molecules in the presence or absence of CPT, and their growth kinetics will be evaluated after 48 hours by measuring ATP activity. […] The hit compounds will then be evaluated in the presence or absence of CPT using Tdp1-/- cells. […] In tertiary assays, biochemical gel-based assays will be used to assess whether the hit compounds specifically target TDP1.
To this end, we have screened this cell line against the MLSMR in two primary screens. In one screen we add CPT and in the other we screen in the absence of CPT; this AID represents the screen where CPT was absent.
NIH Chemical Genomics Center [NCGC]
NIH Molecular Libraries Probe Centers Network [MLPCN]
Assay Submitter (PI): Yves Pommier, NCI
DT40-hTDP1 cells without 20 nM Camptothecin (add 20 microL of DMSO in 1 L of cell culture medium) were dispensed at 400 cells/5microL/well in tissue culture treated 1536-well white wall/solid bottom assay plates (Greiner Bio-One North America, NC, U.S.A.) using a Multidrop Combi 8 channel dispenser (Thermo Fisher, Waltham, MA, USA). 23 nL compounds and controls were transferred using the pin tool (Kalypsys, San Diego, CA, USA) to the assay plates. The assay plates were then incubated at 37 masculineC for a minimum 48 hr. Three microL of Cell Titer Glo solution was added to the plates and incubated at RT in dark for 30 min. Luminescence was read using ViewLux (Perkin Elmer) with 1 sec exposure slow speed, high gain and 2x binning.
For `CC1CCCCN1C(=S)NCc1ccccc1` (configuration not stated), the “activity change, negative = growth inhibition” value was -7.02%. In the case of `CC(=O)Nc1cc2ccc(OC(C)=O)cc2oc1=O`, the “activity change, negative = growth inhibition” value is reported as -20%. For `O=C(NCCOCc1ccc(Cl)cc1)c1ncn[nH]1`, the “activity change, negative = growth inhibition” value was -12.1%. With `CCCC(=O)N1CCC(CCC(=O)NC2CC2)CC1` the “activity change, negative = growth inhibition” value was 3.6%. With `O=C(COC(=O)c1n[nH]c2ccccc12)NCc1ccccc1` the “activity change, negative = growth inhibition” value was -3.5%. With `Nc1ccc(SCCN2C(=O)c3ccccc3C2=O)cc1` the “activity change, negative = growth inhibition” value was -11%. For `CCS(=O)(=O)C1=NSC2=NC(=O)/C(=C\c3cc(C)n(-c4cccc(OC)c4)c3C)C(=N)N21`, the “activity change, negative = growth inhibition” value was -2.54%. For `COc1ccc(CCNC(=O)C2CCN(c3nn4c(=O)cc(C)nc4s3)CC2)cc1OC`, the “activity change, negative = growth inhibition” value was 6.86%. In the case of `Cc1ccccc1NC(=O)C(C)OC(=O)CCC(=O)N(CC(C)C)c1c(N)n(CC(C)C)c(=O)[nH]c1=O` (configuration not stated), the “activity change, negative = growth inhibition” value is reported as -7.3%. For `Cc1ccc(S(=O)(=O)Nc2ccc3ncccc3c2)cc1`, the Potency was 9.2 µM (active). For `COc1ccc(NC(=O)c2cc(-c3ccc(C)cc3)on2)cc1`, the “activity change, negative = growth inhibition” value was 3.31%. In the case of `Cc1[nH]c2ccccc2c1SCC(=O)Nc1nccs1`, the “activity change, negative = growth inhibition” value is reported as -6.86%. For `Cc1cc(NC(=O)COn2nnc3ccccc32)no1`, the “activity change, negative = growth inhibition” value was -17.8%. For `COC(=O)C1(CCSC)NC(c2ccc(OC)cc2OC)C2C(=O)N(c3cccc(C(C)=O)c3)C(=O)C21` (configuration not stated), the “activity change, negative = growth inhibition” value was -0.329%. With `O=C(COC(=O)c1ccccc1)Nc1cccc(S(=O)(=O)N2CCOCC2)c1` the “activity change, negative = growth inhibition” value was -17.9%. For `CC1CCCCC1NC(=O)Cn1cnc2c1c(=O)n(C)c(=O)n2C` (configuration not stated), the “activity change, negative = growth inhibition” value was 2.55%. With `COc1ccc(NC(=O)CCN2CCCC2)c(OC)c1` the “activity change, negative = growth inhibition” value was 0.0354%. In the case of `CCOc1ccc(S(=O)(=O)Nc2ccncc2)c(C)c1C`, the “activity change, negative = growth inhibition” value is reported as -7.83%. In the case of `C=CC(COCc1ccccc1)N(CC(=O)OC)S(=O)(=O)c1cc(Br)ccc1OC` (configuration not stated), the Potency is reported as 25.9 µM (active). For `Cc1csc(CN(C)C(=O)CC2C(=O)NCCN2CC(C)(C)C)n1` (configuration not stated), the “activity change, negative = growth inhibition” value was 10.7%. For `CCn1cc(C(=O)N2CC=C(c3ccccc3)CC2)c(=O)c2ccc(C)nc21`, the “activity change, negative = growth inhibition” value was -15.4%. With `CC1(C)S[C@@H]2[C@H](N=CN3CCCCCC3)C(=O)N2[C@H]1C(=O)O` the “activity change, negative = growth inhibition” value was -23.2%. With `Cc1ccccc1NCC(=O)N/N=C\c1ccc([N+](=O)[O-])s1` the Potency was 9.2 µM (active). For `COc1ccccc1C(=O)NC(=O)COC(=O)c1ccco1`, the “activity change, negative = growth inhibition” value was -4.23%. With `COc1ccc(S(=O)(=O)c2c[nH]c(=S)[nH]c2=O)cc1Cl` the “activity change, negative = growth inhibition” value was -9.17%. With `O=C(Nc1ccn(Cc2ccc(F)cc2)n1)c1ccncc1` the Potency was 11.6 µM (active). In the case of `Cc1ccc(C(=O)Nc2cc3c(cc2N2CCCC2)n(C)c(=O)c(=O)n3C)cc1`, the Potency is reported as 20.6 µM (active). With `O=[N+]([O-])c1ccc(Sc2n[nH]c(-c3ccco3)n2)nc1` the “activity change, negative = growth inhibition” value was -13.6%. For `Cc1ccnc(-n2sc3ccccc3c2=O)n1`, the Potency was 5.17 µM (active). For `CC(C)C1=CC2=CC[C@H]3[C@](C)(C(=O)O)CCC[C@]3(C)C2CC1` (some centres not stated), the activity change, negative = growth inhibition was 3.41% [at 9.04 µM]. For `C=C1C(=O)C23C(O)C1CCC2[C@]12COC3(O)C(O)C1C(C)(C)CC[C@H]2O` (some centres not stated), the Potency was 6.51 µM (active). In the case of `Cc1ccc2nc(SCC(=O)N3CCN(c4ccccc4)CC3)nc(=O)n2c1`, the “activity change, negative = growth inhibition” value is reported as -22.6%. In the case of `CCC(=O)c1ccc(OCC(O)CN2CC(C)OC(C)C2)cc1` (configuration not stated), the “activity change, negative = growth inhibition” value is reported as -7.45%. In the case of `CC(C)Cn1cnc2c1c(=O)n(CC(O)c1ccccc1)c(=O)n2CC(C)C` (configuration not stated), the “activity change, negative = growth inhibition” value is reported as -11.1%. With `COc1cccc(COC(=O)C2CCN(S(=O)(=O)c3cccs3)CC2)c1OC` the “activity change, negative = growth inhibition” value was 0.105%. With `CCOc1ccc(CCN2C(=S)N([C@@H](CC(C)C)CN3CCC[C@@H]3CN3C(=S)NC[C@@H]3Cc3ccc(O)cc3)C[C@@H]2CC(C)C)cc1` the Potency was 23.1 µM (active). For `CC(C)c1nc(CNC(=O)CC2C(=O)NCCN2Cc2ccoc2)cs1` (configuration not stated), the “activity change, negative = growth inhibition” value was -1.5%. For `Cn1c(=O)c2[nH]c(NCC3CCCO3)nc2n(-c2ccccc2)c1=O` (configuration not stated), the “activity change, negative = growth inhibition” value was 5.89%. In the case of `CC[n+]1c(C)n(-c2ccccc2)c2ccc(NC(C)=O)cc21`, the Potency is reported as 2.59 µM (active). In the case of `O=C(NNC(=S)Nc1ccc(F)cc1)[C@H]1C[C@@H]1c1ccccc1`, the “activity change, negative = growth inhibition” value is reported as -21.6%. With `Cn1c(=O)c2sccc2n2c(CCC(=O)NCc3ccccc3Cl)nnc12` the “activity change, negative = growth inhibition” value was -28.7%. For `O=C(CSc1nnc(-c2ccncc2)n1-c1ccc(Cl)cc1)Nc1ccc(C(=O)O)cc1`, the “activity change, negative = growth inhibition” value was -9.17%. For `Cc1cc(C)nc(NC(=O)Nc2ccccc2C(F)(F)F)n1`, the Potency was 18.4 µM (active). With `CCCCN1C(=O)C(CC(=O)NCc2cccs2)CC(C(=O)N2CCOCC2)=C1C` (configuration not stated) the “activity change, negative = growth inhibition” value was -0.267%. For `Cc1ccc(S(=O)(=O)N2[C@@H](c3ccc(Br)cc3)C(C(=O)O)=C[C@H]2CC2CCCC2)cc1`, the “activity change, negative = growth inhibition” value was -12.9%. For `CCC(=O)N(Cc1ccccc1)c1ccccn1`, the “activity change, negative = growth inhibition” value was 1.24%. In the case of `CC(=O)Nc1ccc(S(=O)(=O)Nc2ccc(N3CCCCC3)cc2)cc1`, the Potency is reported as 2.91 µM (active). With `COC(=O)CNC(=O)c1ccc(OC2CCN(C(=O)C3CC3)CC2)cc1` the “activity change, negative = growth inhibition” value was 11.2%. For `CCOc1cc(/C=C(/C#N)c2ccc(Cl)cc2)cc(Cl)c1OCC(=O)O`, the “activity change, negative = growth inhibition” value was 15.3%. For `O=C(COC(=O)CCc1c[nH]c(=O)[nH]1)Nc1ccccc1Cl`, the “activity change, negative = growth inhibition” value was -3.82%. For `NC(=O)c1ccc(-c2csnn2)cc1`, the “activity change, negative = growth inhibition” value was -0.292%. In the case of `Cc1ccnc(NS(=O)(=O)c2ccc(NC(=O)c3ccc(S(=O)(=O)N4CCOCC4)cc3)cc2)n1`, the “activity change, negative = growth inhibition” value is reported as -8.99%.
